This is a sample that favours compounds with a hit; in the whole collection about 4.8% have one here.
Calb FLC – C. albicans growth modulation with fluconazole. C. albicans CaCi-2 (fluconazole-resistant clinical isolate) + fluconazole, Alamar Blue growth, 48 h. growth inhibition, % (concentration not given with the values). 300,000 tested, 0.57% active. AID 1979;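 active = growth inhibition above about 58% in most replicates, limit read from the data, passing the limit was not always enough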;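 also: all wells also contain fluconazole at 8 µg/ml as a sub-toxic cotreatment; 0% = median of DMSO wells and 100% = median of geldanamycin control wells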
Beta apoptosis – blocks beta cell apoptosis; INS-1E cytokine-induced death, ATP luminescence, 48 h; percent of positive-control rescue, neutral wells zero; protection from apoptosis, % (test concentration not listed); 300,000 tested, 0.8% active; AID 435005;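 active = Every replicate reaches about 75%, or at least half do and their mean reaches it too, limit read from the data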;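 also: 0% = cytokine-treated negative control wells and 100% = positive control rescue; higher means more ATP so stronger rescue from cytokine killing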
Mdm2-MdmX inh – human Mdm2/MdmX binding inhibition | inhibition, % at 8 µM | O15151+Q00987 | 330,000 tested, 3% active | SaOS-2 split-luciferase Mdm2/MdmX complementation, luminescence;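 active = inhibition of at least 50% at 8 µM in the primary screen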
MPTP inh – inhibitors of mitochondrial permeability transition pore. isolated mouse mitochondria, Ca2+ swelling absorbance, 30 min. inhibition, % at 10 µM. 360,000 tested, 1.4% active;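 active = inhibition of 50% or more, scaled per plate between neutral and stimulator controls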;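 also: 0% = DMSO wells given calcium and 100% = 1 mM EGTA wells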
CSC inhib – blocks cancer stem cells. cancer stem cell-like cells viability, luminescence. inhibition, % at 7.5 µM. 300,000 tested, 1.1% active; in the data active = inhibition above about 75%; tested in HMLE shEcad cells
Mdm2 MdmX conf – confirmation of human Mdm2/MdmX interaction inhibitors. Mdm2-MdmX binding, luminescent assay. 10,000 tested, 55% active. shares compounds with Mdm2-MdmX inh. inhibition, % at 8 µM; in the data active = inhibition above about 40%
FLuc counter – inhibits full-length luciferase, flagging false Mdm2/MdmX hits. shares compounds with Mdm2-MdmX inh. SaOS-2 full-length luciferase counterscreen, luminescence. inhibition, % at 8 µM. 6,200 tested, 77% active;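 active = mean inhibition at 8 µM reaching about 37%, which flags the compound as non-specific, limit read from the data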;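 also: p53-null SaOS-2 cells with luciferase driven by a doxycycline-inducible promoter; compound on cells about two nights before reading with doxycycline added after day one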
Numbers without * were called inactive; ? = inconclusive; nt = no result given; + = active, no number.

SMILES	Calb FLC	Beta apoptosis	Mdm2-MdmX inh	MPTP inh	CSC inhib	Mdm2 MdmX conf	FLuc counter
C=CCn1cnnc1SCC(=O)Nc1cccnc1Cl	nt	nt	0	nt	nt	nt	nt
CCCCNC(=O)C1(C)CCCCCN1Cc1cc2ccccc2o1 (stereo not drawn)	nt	nt	nt	0	nt	nt	nt
CC(=O)c1cccc(OCC(=O)N(Cc2ccco2)c2c(N)n(Cc3ccccc3)c(=O)[nH]c2=O)c1	nt	-3	1	-2	-6	nt	nt
c1cnc2c(c1)ccc1cccnc12	110*	59	77*	3	3	82*	50*
CCOc1cccc2sc(N(CCN(C)C)C(=O)CCS(=O)(=O)c3ccccc3)nc12	15	-3	-26	0	-7	nt	nt
CN(C)c1ccc(N/C(N)=N/c2nc(C(F)(F)F)cc(C(F)(F)F)n2)cc1	-11	6	17	-1	-7	nt	nt
CN(C)CCCNC(=O)CC1C[C@H](C(=O)N2CCCCC2)[C@@]2(CCc3ccccc3)c3[nH]c4ccccc4c3CCN2C1=O (stereo partly drawn)	nt	8	83*	-3	5	24	nt
C[C@@H](NC(=O)c1nc[nH]c1C(=O)N[C@@H](Cc1ccccc1)C(=O)OC(C)(C)C)c1ccccc1	-1	-1	27	1	48	nt	nt
O=C1C(Cl)=C(NC(=O)c2ccccc2)C(=O)C(Cl)=C1NC(=O)c1ccccc1	15	nt	87*	1	nt	42*	14
COc1ccc(N/C=C/C(=O)c2sc(-c3ccccc3)nc2C)cc1	16	6	59*	1	51	38	98*
Cc1ccc(C(=O)Nc2ccc(Cl)cc2C)c(Cl)c1	?	5	-214	1	9	nt	nt
CCOC(=O)C(C(=O)OCC)c1cc(Br)c2noc3c2c1C(=O)c1ccccc1-3	16	33	100*	7	117*	95*	1
CCOC(=O)c1c(NC(=S)NCCc2ccccc2)sc2c1CC(C(C)C)OC2 (stereo not drawn)	10	nt	51*	37	46	3	nt
Cc1ccc(S[C@@H](CCN2CC[C@H](O)CCC2=O)c2ccccc2)cc1	1	-8	-8	-2	1	nt	nt
CCOc1ccccc1NC(=O)NNC(=O)c1ccc2ccccc2c1	5	2	60*	-2	nt	50*	83*
N#Cc1nnn2c1nc(N)c1c(Cl)cccc12	nt	nt	nt	-3	nt	nt	nt
C=CCNC(=O)c1ccc(-c2nc(-c3ccc(Cl)c(Cl)c3)cs2)cc1	-2	-15	52*	2	-9	25	nt
O=C(NNC(=S)NC(=O)c1ccccc1[N+](=O)[O-])c1ccccc1O	-24	5	12	-1	9	nt	nt
Cc1cc(C(=O)CN2C(=O)c3ccccc3S2(=O)=O)c(C)n1C(C)C	nt	-1	56*	0	-6	41*	37*
Cc1cc(-n2c(SCC(=O)NCCC3=CCCCC3)nc3n[nH]c(C)c3c2=N)ccc1Cl	8	37	36	0	29	nt	nt
CCOc1ccc(-c2nnn(CC(=O)NCc3ccc(C)cc3)n2)cc1	-13	2	29	-2	-4	nt	nt
FC(F)(F)c1cc(C(F)(F)F)c2ccc(N3CCOCC3)nc2n1	4	0	-4	-2	-6	nt	nt
Cc1ccccc1C(=O)O/N=C/c1c(N2CCOCC2)n(C)c2ccccc12	107*	63	53*	6	-4	37	nt
CC1CCC2(CC1)NC(=O)N(CC(=O)Nc1ccc(N3CCCCC3)cc1)C2=O (stereo not drawn)	nt	nt	nt	-1	nt	nt	nt
N#Cc1ccc(C23CC4(C2)[C@H](CN(P(=O)(c2ccccc2)c2ccccc2)[C@@H]4c2ccccc2)C3c2ccc(Cl)nc2)cc1 (stereo partly drawn)	11	4	56*	0	44	25	54*
SMILES	Calb FLC	Beta apoptosis	Mdm2-MdmX inh	MPTP inh	CSC inhib	Mdm2 MdmX conf	FLuc counter
C=CCn1c(C)cc(C(=O)CN2C(=O)c3ccccc3S2(=O)=O)c1C	nt	2	74*	1	-8	79*	53*
COCCCN=C1NN=C(c2cc(C)n(Cc3ccccc3Cl)c2C)CS1	1	0	79*	4	-6	76*	80*
COc1ccc(OCCn2c(NC(=O)c3ccco3)nc3ccccc32)cc1	5	16	57*	-6	16	11	nt
CCOC(=O)Cc1csc(/N=C/c2c(O)n(-c3ccc(C)c(C)c3)c(=O)c3ccccc23)n1	-1	70	73*	1	34	16	nt
CC(C)n1c(/C=C/[C@@H](O)C[C@@H](O)CC(=O)O)c(-c2ccc(F)cc2)c2ccccc21	47	8	59*	0	16	50*	108*
CN1C(=O)Cc2cc(S(=O)(=O)Nc3ccc(N4CCOCC4)cc3)ccc21	3	-4	24	0	-8	nt	nt
CCn1cc(C(=O)NCCC(C)C)c(=O)c2cc(F)c(N3CCN(C(=O)c4ccco4)CC3)cc21	-6	11	54*	-3	29	42*	63*
CSc1nc(=S)n(-c2cc(C)ccc2C)c(C)c1C(C)=O	-8	-4	30	1	-23	nt	nt
Cc1cc(=O)n2[nH]c(SCc3c(F)cccc3Cl)nc2n1	-3	-4	-4	2	16	nt	nt
CSCCC(NC(=O)c1ccccc1Br)C(=O)NNC(=O)c1ccco1 (stereo not drawn)	nt	-8	11	-1	nt	nt	nt
N#CCSc1nc2c(sc(=S)n2Cc2ccco2)c(=O)n1-c1ccc(F)cc1	3	9	61*	0	6	58*	32
CN1CCN(c2ncnc3c2cnn3-c2ccc(Cl)cc2)CC1	-12	0	51*	0	39	60*	+
CCOc1ccc(C2C=C(c3ccccc3)Nc3nnnn32)cc1 (stereo not drawn)	16	0	-227	4	-6	nt	nt
O=C(NNC(=O)c1ccccc1-c1ccccc1C(=O)O)c1ccccc1	9	3	17	0	-9	nt	nt
CC1CN(C(=O)CCC(=O)NCc2ccccn2)c2ccccc2O1 (stereo not drawn)	0	-3	25	0	-7	nt	nt
Cn1nc(-c2ccc(N3CCOCC3)c(NS(=O)(=O)c3ccc(Cl)cc3)c2)c2ccccc2c1=O	nt	6	67*	2	47	36	38*
CCOC(=O)C1CCN(S(=O)(=O)c2c(Cl)ccc3nonc23)CC1	1	48	100*	-2	2	98*	1
Cn1c(N)c(C(=O)CSc2nc3ccccc3c(=O)n2Cc2ccccc2)c(=O)n(C)c1=O	7	5	89*	1	-2	44*	90*
CC(Sc1ccc(Cl)cc1)C(=O)Nc1ccc2c(c1)OCO2 (stereo not drawn)	-70	2	-7	1	-9	nt	nt
C=CC(=O)Nc1cccc(Oc2ncnc3[nH]cc(-c4cnc5ccccc5c4)c23)c1	nt	-53	93*	-1	nt	79*	59*
COc1cc(/C=C2/SC(=Nc3ccc(O)cc3)NC2=O)cc(OC)c1O	41	nt	62*	0	nt	61*	62*
CC1CCCN(c2ncnc3c2cnn3-c2ccc(Cl)cc2)C1 (stereo not drawn)	-2	3	96*	0	61	95*	42*
CCn1c(=O)c(C(=O)Nc2ncccc2O)c(O)c2ccccc21	32	-1	2	4	1	nt	nt
COc1ccc(NC(=O)CSc2nc3ccccc3c3nc4ccccc4n23)cc1	nt	4	nt	16	33	nt	nt

Screening data (PubChem)
